Among the data in PubChem BioAssay AID624330 (Southern Research Specialized Biocontainment Screening …, 2012) are inhibition values, retold here.

Screen size: about 340,000 compounds; about 2,100 (0.62%) were called active. The list is a sample of the results. Potency and affinity values are given separately. A number with no mark means an inactive call.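 Rule for the calls: active = first-screen hits whose inhibition reached a set limit at any dose in the follow-up dose series; inconclusive = inhibition above the set first-screen limit but never retested; inactive = the rest.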

Chain of Rac GTPase-activating protein 1 (Homo sapiens) (Q9H0H5 whole entry, looked up): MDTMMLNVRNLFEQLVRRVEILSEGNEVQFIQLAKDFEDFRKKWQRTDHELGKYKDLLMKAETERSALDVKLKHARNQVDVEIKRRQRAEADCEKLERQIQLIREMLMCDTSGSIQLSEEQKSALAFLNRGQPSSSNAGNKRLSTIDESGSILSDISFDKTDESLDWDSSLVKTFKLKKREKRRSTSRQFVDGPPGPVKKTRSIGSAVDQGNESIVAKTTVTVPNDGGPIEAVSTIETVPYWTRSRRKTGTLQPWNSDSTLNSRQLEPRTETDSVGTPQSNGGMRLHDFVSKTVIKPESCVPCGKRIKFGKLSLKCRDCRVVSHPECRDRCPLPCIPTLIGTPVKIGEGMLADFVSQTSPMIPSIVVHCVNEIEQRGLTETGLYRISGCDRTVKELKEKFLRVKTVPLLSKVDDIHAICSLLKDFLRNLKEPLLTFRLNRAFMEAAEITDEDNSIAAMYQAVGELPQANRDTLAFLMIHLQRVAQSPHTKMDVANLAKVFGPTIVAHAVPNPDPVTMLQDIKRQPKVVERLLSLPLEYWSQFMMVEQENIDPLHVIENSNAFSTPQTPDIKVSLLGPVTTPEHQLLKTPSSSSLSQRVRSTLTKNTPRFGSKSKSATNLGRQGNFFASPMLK

The experiment addresses Rac GTPase-activating protein 1 (Homo sapiens) (UniProt Q9H0H5). Description: MgcRacGAP GTPase-activating activity inhibitors, confirmation, biochemical, ADP Hunter fluorescence, primary and confirmatory (AID 624330).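 Note: fluorescence reports GDP produced by GAP-driven GTP hydrolysis.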 The settings on record: MgcRacGAP-stimulated Rac1 GTP hydrolysis, at 30 µM, stronger effect = higher value, GST-tagged Rac1 F28L mutant substrate.
As usually defined, the inhibition is the relative decrease from the control value, in per cent. With `CC(=O)NC(Cc1ccccc1C)C(=O)NC1CCN(c2nnnn2-c2ccccc2)CC1` (centres undefined), the inhibition is 3.78%.

Take `C#CCO[C@@H]1C[C@H](n2ccc(NC(=O)c3ccccc3)nc2=O)O[C@@H]1CO`: the inhibition is 7.23%.

Regarding `CSc1ncccc1C(=O)N1CCCC(N2CCN(c3ccccc3C)CC2)C1` (centres undefined), the inhibition was 10.5%.

Regarding `O=C(NC(c1ccccc1)c1ccccc1)C1CCCN(S(=O)(=O)c2cnc[nH]2)C1` (centres undefined), the inhibition is 1.47%.

Consider `C=CCc1ccc(OCCOCCNCCOC)c(OC)c1`, for which the inhibition was 8.29%.

On to `C=CCc1ccc(OCCOCCN(C)C)c(OC)c1`, for which the inhibition was 11.5%.

Regarding `COc1cccc(NC(=O)COc2ccc(C(=S)N3CCN(C)CC3)cc2OC)c1`, the inhibition is 7.49%.

Regarding `Cc1ccc(NC(=O)CSc2nn(-c3ccccc3)c(=S)s2)cc1S(=O)(=O)N(C)C`, the inhibition is 2.35%.

In the case of `O=C(c1ccccc1F)N1CCN(C(=O)C2CC2)CC1`, the inhibition was 3.19%.

Take `CC1(C)O[C@@H]2[C@H](O1)[C@@H](COS(=O)(=O)O)O[C@H]2n1cnc2c(=O)[nH]cnc21`: the inhibition is 7.41%.

Regarding `CC1(C)O[C@@H]2[C@H](O1)[C@@H](COS(=O)(=O)O)O[C@H]2n1ccc(=O)[nH]c1=O`, the inhibition was 2.43%.

For the compound `CC1CN(S(=O)(=O)N(C)C)CCN1S(=O)(=O)N(C)C` (centres undefined), the inhibition is 5.65%.

As to `COC(=O)c1c(N)sc(Cc2ccccc2)c1C`, the inhibition was 7.62%.

Regarding `CCOC(=O)c1c(N)sc(-c2ccccc2)c1C`, the inhibition is 27.2%.

As for `CC(C)c1ccc(N2C(=O)CC(Sc3ncccn3)C2=O)cc1` (centres undefined), the inhibition was 1.68%.

`CC1=C(C)CS(=O)N(S(=O)(=O)c2ccccc2)C1` (centres undefined): the inhibition was 30.6%.

On to `O=S(=O)(c1ccccc1)N1CCN(S(=O)(=O)c2ccccc2)C1`, for which the inhibition is 3.12%.

Turning to `Cc1cccc(C(=O)NCC(c2ccc(F)cc2)N2CCOCC2)c1` (centres undefined), the inhibition is 3.85%.

With `Cc1ccc(C)c(CSc2ncccc2C(=O)O)c1`, the inhibition is 9.95%.

With `O=C(c1ccccc1)c1ccc2c(c1)OCCOCCOCCOCCO2`, the inhibition was -8.09%.

For `NC(=O)c1ccc2c(c1)OCCO2`, the inhibition was -2.13%.

As to `O=C(Nc1cccnc1)c1cccc(NC(=O)c2ccco2)c1`, the inhibition is 11.1%.

For the compound `O=C(Nc1cccc(S(=O)(=O)Nc2ccccc2F)c1)c1ccco1`, the inhibition was 0.67%.

As to `N#Cc1cc([N+](=O)[O-])ccc1NCCCn1ccnc1`, the inhibition is -2.38%.

As for `Cc1ccccc1-n1c(=O)c2ccccc2n2cnnc12`, the inhibition was 2.97%.

With `Cc1nnc2n(-c3ccccc3)c(=O)c3ccccc3n12`, the inhibition is 9.66%.

Turning to `CCCCCn1c(=O)c2ccccc2n2c(CCl)nnc12`, the inhibition was 1.94%.

`CCOCCCNC(=O)CCc1nnc2n(CCC(C)C)c(=O)c3ccccc3n12`: the inhibition was 7.91%.

`Cn1c(=O)c2ccccc2n2c(CCl)nnc12`: the inhibition was -0.09%.

For the compound `Cc1ccccc1-n1c(=O)c2ccccc2n2c(=O)[nH]nc12`, the inhibition was 3.11%.

On to `CN1CCN(C(=O)/C(=C/c2ccco2)NC(=O)c2ccccc2)CC1`, for which the inhibition was 3.42%.

For the compound `CC1CCCCN1C(=O)NC1CC(=O)N(c2ccc3c(c2)OCCO3)C1` (centres undefined), the inhibition is 4.77%.

For `CCCOc1ccc(C(=O)ON=C2CCN(C)CC2)cc1`, the inhibition is 5.39%.

With `Cc1ccc(-c2csc3ncnc(N4CCN(Cc5ccccc5)CC4)c23)cc1`, the inhibition was 4.03%.

For `O=C(CN1C(=O)NC2(CCOc3ccccc32)C1=O)c1ccc[nH]1` (centres undefined), the inhibition was -0.33%.

Take `COc1ccccc1CNc1nc2nc(C)c(Cl)c(=O)n2[nH]1`: the inhibition is 3.76%.

`Cc1nc2sc(C(c3cccs3)N3CCN(C(=O)c4ccco4)CC3)c(O)n2n1` (centres undefined): the inhibition was 1.66%.

Consider `Cc1cc(O)c(C(=O)Cc2csc(C)n2)c(O)c1`, for which the inhibition was 1.16%.

As to `CCc1cc(/C(Cc2ccccn2)=N\Nc2ccccc2)c(O)cc1O`, the inhibition is 5.83%.

For the compound `CCc1cc(C(=O)Cc2ccccn2)c(O)cc1O`, the inhibition is -7.09%.

In the case of `Cc1cc(O)cc(O)c1C(=O)Cc1cscn1`, the inhibition was 7.26%.

On to `CCc1cc2c(=O)c(-c3cscn3)coc2cc1O`, for which the inhibition is -2.61%.

As to `CCc1cc(/C(Cc2ccc3ccccc3n2)=N\O)c(O)cc1O`, the inhibition is 22.8%.

With `CCOC(=O)N1CCC(=NNC(=O)NC2CCCCC2)CC1`, the inhibition was -0.13%.

In the case of `Cn1c(=O)n(C)c2cc(/C=N/N=C3/NC(=O)C(CC(=O)O)S3)ccc21` (centres undefined), the inhibition was 11.1%.

Turning to `Nn1c(SCC(=O)NCC2CCCO2)nnc1-c1cc(Cl)ccc1Cl` (centres undefined), the inhibition was 5.2%.

As to `COc1ccccc1OCC(=O)NNC(=O)CSC(=S)N1CCCC1`, the inhibition is 8.8%.

Regarding `CC(C)C(NC(=O)CNC(=O)OC(C)(C)C)C(=O)NCc1ccc(Cl)cc1` (centres undefined), the inhibition was 4.12%.

As to `CN1CCN(CCOc2ccc(Cc3ccccc3)cc2)CC1`, the inhibition is 10.6%.

Take `c1ccc(COc2ccc(OCCCN3CCCC3)cc2)cc1`: the inhibition is 15.1%.

Regarding `CCN1CCN(CCOCCOc2ccccc2)CC1`, the inhibition is 28.1%.

As for `COc1ccc(OCCOCCN2CCc3ccccc3C2)cc1`, the inhibition is 28.9%.

For `CCOc1cccc(OCCOCCN2CCCC2)c1`, the inhibition was 25%.

With `c1ccc(OCCCCN2CCCCC2)cc1`, the inhibition is 12.9%.

Take `COc1ccc(OCCOCCN2CCOCC2)cc1`: the inhibition was 12.8%.

As to `CCOc1ccc(OCCN2CCCCC2)cc1`, the inhibition is 19.4%.

For `CC(Sc1nnc(-c2ccccc2F)n1C)C(=O)NC1CCCCC1` (centres undefined), the inhibition is 6.18%.

Turning to `CCOC(=O)c1c(C)sc(Sc2ccc(Cl)cc2[N+](=O)[O-])c1OC`, the inhibition is 4.34%.

Turning to `Cc1ccnc(SC2CC(=O)N(c3ccc(F)cc3)C2=O)n1` (centres undefined), the inhibition was 1.56%.

With `C(=N\N=C\c1ccccn1)/c1ccccn1`, the inhibition was 3.13%.

On to `COc1ccc(CN(C)C(=O)[C@H](Cc2ccccc2)NC(=O)c2ccco2)c(OC)c1`, for which the inhibition is 0.3%.

In the case of `COCCCNC(=O)CC1C[C@H](C(=O)N2CCOCC2)[C@@]2(C)c3[nH]c4ccc(OC)cc4c3CCN2C1=O` (some centres undefined), the inhibition was 8.55%.

In the case of `Cc1ccccc1N(CC(=O)N/N=C/c1cc(Br)c(C)o1)S(C)(=O)=O`, the inhibition is 4.93%.

In the case of `O=S(=O)(NCCN1CCOCC1)c1ccc2c(c1)OCCO2`, the inhibition was 3.86%.
